A549 tox-1: Nrf2 qHTS screen for inhibitors: counterscreen for cytotoxicity. actives 0.16% (n = 390,000). Potency, µM (top dose mostly 46 µM), inactives show at the highest dose activity change, negative = cytotoxicity, hits mostly inhibitors. A549 ARE-Fluc cells, CellTiter-Fluor viability, 18-24 h; also: % is scaled to controls: 0 for no effect and ±100 for the full control effect
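A549 ARE_Fluc cells in 5% FBS OPTI-MEM were exposed to compounds in concentration-response for 18-24 h at 37 deg C. Viability was read by CellTiter-Fluor fluorescence (Ex 405/Em 525) after 30 min, before the luciferase read.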
ATXN2 expr inh: Primary qHTS for Inhibitors of ATXN expression; HEK-293 ATXN2-luciferase reporter, luminescence, 24 h; Potency, µM (titrated, usually from 57 µM), for inactives: at the top dose activity change, negative = inhibition, most hits filed as inhibitors; actives 0.72% (n = 360,000); also: % is scaled to controls: 0 for no effect and ±100 for the full control effect; nearly all actives have a fitted effect of over 55% in size
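qHTS (up to 57 uM final) was run with 24 h compound exposure of reporter cells at 37 °C. Each well was multiplexed: SteadyGlo luminescence measured ATXN2-luciferase expression after a fluorogenic Gly-Phe-AFC viability readout (25 uM final).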
HepG2 viability: qHTS for Inhibitors of TGF-b: Cytotox Counterscreen; actives 0.76% (n = 410,000); HepG2 CAGA-GFP viability, ATP luminescence, 18 h; Potency, µM (highest dose often 46.1 µM), for the others: at the highest dose activity change, negative = cytotoxicity, most hits filed as cytotoxic
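HepG2 CAGA-GFP cells (1000/well, DMEM with 1% FBS) received compound, then TGF-beta at 500 pg/mL final, and were incubated 18 hours at 37 degrees C. Viability was read by CellTiter-Glo luminescence. Media-only wells were set as complete cell-killing and DMSO as no toxicity.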
S2 tox: Viability Counterscreen for Primary qHTS for Inhibitors of ATXN expression; S2 cells (HEK-293 line with an ATXN2-luciferase reporter) viability, CellTiter-Fluor protease fluorescence, 24 h; Potency, µM (titrated, usually from 56.7 µM), hits mostly cytotoxic; actives 0.49% (n = 400,000); AID 651635, 2014; also: nearly all actives have a fitted effect of over 40% in size
Nrf2 inh: Nrf2 qHTS screen for inhibitors; A549 ARE-Fluc reporter, luciferase luminescence, 18-24 h; Potency, µM (series often up to 46 µM), inactives show at the top dose activity change, negative = inhibition, hits mostly inhibitors; actives 2.1% (n = 360,000); AID 504444, 2011; also: % is scaled to controls: 0 for no effect and ±100 for the full control effect; nearly all actives have a fitted effect of over 60% in size
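In this cell-based qHTS, ARE-driven firefly luciferase in A549 cells reports Nrf2 activity; the luminescent signal after BugLite lysis is the measured value, with a prior CellTiter-Fluor read for cell health.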
TGFb inhibitor: qHTS for Inhibitors of TGF-b; HepG2 CAGA-GFP TGF-b/SMAD3 reporter, GFP fluorescence, 18 h; TGF-beta stimulated, 500 pg/mL final; Potency, µM (top dose mostly 46.1 µM), for inactives: top-dose activity, negative = inhibition, most hits filed as inhibitors; actives 1.2% (n = 410,000); also: % is scaled to controls: 0 for no effect and ±100 for the full control effect; nearly all actives have a fitted effect of over 65% in size
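TGF-beta reporter screen: HEPG2 CAGA-GFP, 1% FBS, 500 pg/mL TGF-beta final, 18 h; per-cell GFP summed per well; curves fitted and categorized by class.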
FLuc enzyme inh: Nrf2 qHTS screen for inhibitors: Purified Fluc Biochemical Counterscreen for Hit Validation; shares compounds with Nrf2 inh; purified firefly luciferase, luminescence inhibition; Potency, µM (doses to about 57.5 µM), for inactives: top-dose activity change, negative = inhibition, actives largely listed as inhibitors; actives 4% (n = 1,400); AID 720522, 2013; also: % is scaled to controls: 0 for no effect and ±100 for the full control effect; nearly all actives have a fitted effect of over 65% in size
Target sequence (P08659 whole entry, looked up): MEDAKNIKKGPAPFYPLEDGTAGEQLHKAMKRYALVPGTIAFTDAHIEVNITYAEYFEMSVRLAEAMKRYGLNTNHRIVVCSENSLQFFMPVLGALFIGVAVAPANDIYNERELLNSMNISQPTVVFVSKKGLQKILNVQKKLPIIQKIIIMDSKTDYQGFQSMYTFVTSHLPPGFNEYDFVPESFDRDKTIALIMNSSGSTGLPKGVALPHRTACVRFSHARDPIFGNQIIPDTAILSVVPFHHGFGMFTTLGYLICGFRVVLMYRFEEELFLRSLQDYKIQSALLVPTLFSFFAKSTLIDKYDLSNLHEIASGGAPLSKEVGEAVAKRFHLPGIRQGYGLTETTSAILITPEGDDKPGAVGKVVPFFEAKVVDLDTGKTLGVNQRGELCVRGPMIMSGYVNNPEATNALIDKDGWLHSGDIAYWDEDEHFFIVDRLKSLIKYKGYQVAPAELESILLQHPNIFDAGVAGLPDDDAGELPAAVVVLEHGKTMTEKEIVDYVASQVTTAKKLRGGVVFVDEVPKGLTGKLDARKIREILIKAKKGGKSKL
A549 tox-2: Nrf2 qHTS screen for inhibitors: A549 ARE-Fluc Cytotoxicity Counterscreen for Hit Validation; shares compounds with Nrf2 inh; A549 ARE-Fluc cells, cytotoxicity counterscreen; Potency, µM (top dose mostly 46.1 µM), for inactives: top-dose activity change, negative = cytotoxicity, actives largely listed as inhibitors; actives 2% (n = 1,400); AID 720523, 2013;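 also: cells exposed to compounds for 18 to 24 hours; % is scaled to controls: 0 for no effect and ±100 for the full control effect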
ARE-Fluc inh: Nrf2 qHTS screen for inhibitors: Nrf2 A549 ARE-Fluc Confirmation Assay for Hit Validation; A549 ARE-firefly luciferase reporter, luminescence; AID 720524, 2013; Potency, µM (highest dose often 46.1 µM), for the others: top-dose activity change, negative = inhibition, usual class: inhibitors; actives 74% (n = 1,400); shares compounds with Nrf2 inh; also: % is scaled to controls: 0 for no effect and ±100 for the full control effect; nearly all actives have a fitted effect of over 65% in size
Numbers without * were called inactive; i = inactive; ? = inconclusive; · = no result shown; [ ] = remark or other dose. Hits are enriched below; roughly 3.8% of the tested compounds scored in any of these assays. Calls follow the shape of the dose curve; as a rule, active = well fitted curve in the direction sought with a large enough effect; inconclusive = small, poorly fitted or top-dose-only effect, or another doubt; inactive = no such curve, though single readings can be large; an effect the other way counts as inactive or inconclusive. Potency is read from the fitted curve at half-maximal effect.

SMILES	A549 tox-1	ATXN2 expr inh	HepG2 viability	S2 tox	Nrf2 inh	TGFb inhibitor	FLuc enzyme inh	A549 tox-2	ARE-Fluc inh
O=C(COc1ccc(S(=O)(=O)N2CCOCC2)cc1)Nc1ccc(Br)cc1	6.4%	·	-13.7%	?	?	-9.7%	·	·	·
CC1(C)O[C@@H]2C[C@H]3[C@@H]4CCC5=CC(=O)CC[C@]5(C)[C@@]4(F)[C@@H](O)C[C@]3(C)[C@]2(C(=O)CCl)O1	-12.1%	7.0%	-2.2%	i	0.0116µM*	28.4%	3.4%	-10.6%	0.0082µM*
Cc1ccc2nc(SCC(=O)N3CCOc4ccc(CN5C[C@@H](C)O[C@@H](C)C5)cc4C3)[nH]c2c1	·	·	·	i	·	·	·	·	·
Cc1ccc(NC(=O)COc2ccc(N(C)C(=O)C(C)(C)C)cc2)cc1S(=O)(=O)N1CCCCC1	?	?	-31.8%	?	3.66µM*	?	-15.2%	?	5.17µM*
CC(Nc1ncnc2sccc12)c1ccccc1 (stereo not given)	-7.1%	-19.3%	-8.5%	?	1.64µM*	-12.5%	0.3%	0.4%	1.46µM*
CC(C)(C)c1ccc(-n2ncc3c2CCCC3NC(=O)c2ccncc2)cc1 (stereo not given)	-12.2%	-8.4%	-6.0%	i	2.59µM*	?	?	-5.5%	8.2µM*
COC(=O)C1=C(C(=O)OC)[C@]2([C@H]3C/C=C\CN[C@@H](Cc4ccccc4)C(=O)N3Cc3ccccc3)C=C[C@H]1O2	·	·	-24.7%	·	·	?	·	·	·
Cc1nn(C(C)C(=O)NCCCc2ccccc2)c(=O)c2nn(-c3ccccc3)c(C)c12 (stereo not given)	-1.7%	-23.4%	-14.5%	i	?	-20.3%	·	·	·
Cc1ccccc1-n1c(C)nnc1SCC(=O)N1CCc2ccccc2C1	-1.8%	2.2%	-6.7%	i	1.8%	1.4%	·	·	·
Cc1ccc(Cc2c(C3CCCCC3)nc3ccc(Br)cn23)cc1	·	-25.8%	-12.6%	?	·	?	·	·	·
O=C(Oc1ccccc1N1C(=O)C2CCCCC2C1=O)c1ccc(Cl)cc1 (stereo not given)	-3.5%	1.2%	-10.0%	i	4.61µM*	-5.0%	-1.2%	-0.7%	6.51µM*
COC(=O)c1c(C)oc2ccc(N(C(=O)c3ccncc3)S(=O)(=O)c3ccc(OC)cc3)cc12	?	·	-13.2%	·	0.82µM*	-32.8%	-3.0%	-7.4%	14.6µM*
Cc1cc(C)nc(Nc2n[nH]c(C)n2)n1	1.9%	·	0.7%	i	5.8µM*	4.4%	-1.5%	1.7%	-1.7%
Cc1c(C(=O)NCc2ccc(F)cc2)oc2ccc(S(=O)(=O)N3CCOCC3)cc12	1.2%	-1.3%	-2.5%	i	?	4.7%	·	·	·
CC(C)(C)n1ncc2c(=O)n(Cc3ccc(-c4ccccc4C#N)cc3)cnc21	·	·	2.9%	·	·	-2.0%	-11.3%	-8.6%	9.2µM*
Cc1ccc(CNC(=O)c2ccc(Cn3c(=O)c4ccccc4n(CC(=O)Nc4ccc(C)cc4)c3=O)cc2)cc1	-3.9%	11.6%	-14.1%	i	-7.7%	-1.2%	·	·	·
CC12C=CC(=O)C=C1CCC1C2C(O)CC2(C)C1CCC2(O)C(=O)CO (stereo not given)	-1.4%	5.5%	-0.6%	i	0.058µM*	-2.6%	4.0%	-2.9%	0.103µM*
COc1cc2c(oc(=O)c3cc(C)cc(OC)c32)c2c(C3OC(C)C(O)C(C)(O)C3O)ccc(O)c12 (stereo not given)	5.8µM*	0.0%	2.2%	?	1.3µM*	7.08µM*	-13.1%	?	1.84µM*
O=C(c1ccc(F)c(F)c1)N1CCOc2ccc(CN3CCN(CCO)CC3)cc2C1	·	·	·	i	·	·	·	·	·
CC1=[N+](C)c2c(ccc3cccnc23)C1(C)C	?	2.99µM*	-10.6%	·	2.06µM*	?	-7.8%	-2.4%	2.59µM*
CCOc1ccc(OCc2ccc(C(=O)NN=Cc3ccc[nH]3)cc2)cc1	?	?	-17.4%	?	1.84µM*	-19.9%	-10.2%	?	1.84µM*
CC(=O)OCC(=O)[C@@]1(O)CC[C@H]2[C@@H]3CCC4=CC(=O)C=C[C@]4(C)[C@@]3(Cl)[C@@H](Cl)C[C@@]21C	?	1.9%	-13.7%	i	8.2µM*	21.8%	1.9%	-6.1%	1.3µM*
C/C(=N\NC(=O)c1ccc(O)cc1)c1ccc(N2CCOCC2)cc1	-1.9%	-15.9%	8.3%	i	3.7%	13.0%	·	·	·
Cc1cc(C)c2nc(NNC(=O)c3cc(-c4cccs4)nc4ccccc34)sc2c1	-18.3%	?	-26.4%	i	?	?	·	·	·
Fc1cccc(Cc2c(-c3ccco3)nc3ccc(Cl)cn23)c1	·	-1.7%	-50.6%	·	·	?	·	·	·
SMILES	A549 tox-1	ATXN2 expr inh	HepG2 viability	S2 tox	Nrf2 inh	TGFb inhibitor	FLuc enzyme inh	A549 tox-2	ARE-Fluc inh
Cc1ccc(C(C)(C)C)cc1S(=O)(=O)N1CCC(C(=O)N2CCN(c3ccc(O)cc3)CC2)CC1	-18.6%	?	-39.3%	i	9.2µM*	-15.0%	?	-0.3%	·
COc1cc(=O)n2c(c1C(=O)NC(C)c1ccco1)CCN(Cc1cc3ccccc3o1)CC2 (stereo not given)	·	·	·	i	·	·	·	·	·
CCOc1cccc(C(=O)N(Cc2ccc(C(C)C)cc2)C2CCS(=O)(=O)C2)c1 (stereo not given)	?	5.5%	2.3%	?	?	8.9%	·	·	·
CN(C)c1nc(-c2ccccn2)nnc1-c1ccccc1	?	8.91µM*	-4.3%	i	?	2.5%	-2.0%	-12.7%	11.6µM*
COc1ccc(NC(=O)N2CCN(c3cccc(C(F)(F)F)c3)CC2)cc1OC	-4.5%	-1.1%	-6.6%	i	?	?	·	·	·
Cc1cc(N/N=C/c2ccccc2[N+](=O)[O-])nc(-n2nc(C)cc2C)n1	?	?	-39.7%	?	?	2.51µM*	·	·	·
O=C(Nc1nnc(-c2ccco2)o1)c1ccc(S(=O)(=O)N2CCCCC2)cc1	·	·	-31.5%	i	·	-2.8%	·	·	·

Compound activity from PubChem.
